Compound activity (PubChem)
An excerpt weighted towards active compounds, which were near 13% of everything screened.
L major viab – inhibitors of Leishmania major promastigote growth. Leishmania major promastigotes, resazurin fluorescence viability. inhibition, % at 10 µM. 200,000 tested, 9% active; in the data active means inhibition above about 50%;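 further: promastigotes grown with compound for 44 hours at 28 °C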
RAM inhibit – blocks the yeast RAM network; S. cerevisiae dse1pr::URA3 reporter, 5-FOA growth OD615, 2 d; analog-sensitive cbk1-as2 kinase mutant strain; inhibition, % at 50 µM; 190,000 tested, 1.8% active; AID 868;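 active means inhibition above a set limit, 3 SD over mean compound inhibition, cut at about 8.4% in these data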;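 further: inhibition rescues growth on 5-FOA so higher OD means more RAM inhibition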
WT yeast gro inh – growth inhibition of WT yeast, mitochondrial fusion screen; mitochondrial fusion phenotypic screen, WT strain; inhibition, % at 10 µM; 190,000 tested, 2.1% active; in the data active means inhibition above about 58%; tested in S. cerevisiae
CHOP inh – CHOP inhibition in unfolded protein response; CHO-K1 CHOP-promoter luciferase, tunicamycin-induced, 15-18 h; inhibition, % at 10 µM; 220,000 tested, 3.8% active; AID 2732;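 active means compounds that reduced the stress-induced luciferase reporter signal by more than about 70% of percent inhibition, limit read from the data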
Of the large screens only hits and unclear results are named; the others gave an inactive call.

COC1(OC)C(/C=C/c2ccc(Cl)cc2)C(C#N)(C#N)C1(OC)OC (stereo not given)	L major viab 85
CCOC(=O)c1[nH]c2c(c1-c1ccc(OC)cc1)C(=O)CC(c1ccc(OC)c(OC)c1)C2 (stereo not given)	none
CN1C(=O)/C(=C/c2ccccc2Cl)Sc2ccc(C(=O)NCc3cccnc3)cc21	CHOP inh 81
Cc1ccccc1CSCCNC(=O)Nc1ccccc1	none
CNc1nc(N)nc(OC(C(F)(F)F)C(F)(F)F)n1	none
COc1ccc(C(CC(=O)O)NS(=O)(=O)c2ccc(C)cc2)cc1OC (stereo not given)	none
CCOC(=O)c1c(CSC(=N)N)n(-c2ccc(Br)cc2)c2cc(Br)c(OC(C)=O)cc12	L major viab 87.6, CHOP inh 109.8
N=c1n(CCN2CCOCC2)c2ccccc2n1Cc1ccccc1Br	L major viab 95
Cc1nc2c(-c3ccccc3)c(C)nn2c(C)c1CCC(=O)NCc1ccco1	none
CC(C)(CO)C(O)C(=O)NCCC#N (stereo not given)	none
CC1CC(=O)Nc2cc([N+](=O)[O-])ccc2N1 (stereo not given)	none (no result: L major viab, RAM inhibit, WT yeast gro inh)
COc1ccc(NC(=S)N2CCCC2c2ccc(OC)c(OC)c2)cc1 (stereo not given)	RAM inhibit 9.9
COc1ccc(OC)c(/C=N/NC(=O)c2ccc3nc[nH]c3c2)c1	none (no result: L major viab, RAM inhibit, WT yeast gro inh)
CCOC(=O)CCc1c(C)nc(SCCCn2c(=O)[nH]c3ccccc32)c(C#N)c1C	RAM inhibit 9.4, CHOP inh 83.0
Cc1ccc(C(=O)Nc2ccc(CC(=O)O)cc2)o1	none
O=C(NC(=S)NC1CCCc2ccccc21)c1ccco1 (stereo not given)	WT yeast gro inh 73
CC1CCCCN1CC(=O)Nc1ccc(Oc2ccccc2)cc1 (stereo not given)	L major viab 96.3
O=C(O)c1ccc(Cl)c(S(=O)(=O)NCc2ccco2)c1	none
O=C(CCNC(=O)Cn1ccc2ccccc2c1=O)NCCc1ccccc1Cl	none
Cc1ccc(C)c(OCC(=O)Nc2ccc3c(c2)OCO3)c1	L major viab 82
Cc1nc2cc(-c3ccc(Cl)cc3)nn2c(C)c1CCC(=O)NCc1ccco1	CHOP inh 74
CCOc1ccc(C(=O)Nc2ccc(-c3cc4ccccc4oc3=O)c(C)c2)cc1[N+](=O)[O-]	L major viab 55.5
CCNc1nc(NCC)nc(N(C)N)n1	none
Cc1[nH]n(-c2ccc([N+](=O)[O-])cc2)c(=O)c1C=NCCN1CCN(C(=O)C(C)C)CC1	WT yeast gro inh 63
CSc1oc(-c2ccco2)nc1S(=O)(=O)c1ccc(Br)cc1	RAM inhibit 8.4
Cc1c(Cl)c([N+](=O)[O-])nn1CC(=O)Nc1ccc2c(c1)OCO2	L major viab 81
c1ccc(-c2ccc(OCCCNC3CCCC3)cc2)cc1	L major viab 100
COC(=O)C1=NNC2(c3ccc(C)cc3)C(=O)N(c3ccc(C)cc3)C(=O)C12 (stereo not given)	none
Cc1nn2c(N3CCN(C(=O)c4ccco4)CC3)cc(C(C)(C)C)nc2c1-c1ccc(Cl)cc1	none
Cc1cccc(NC(=O)c2cc(NC(=O)c3ccco3)ccc2Cl)n1	L major viab 85
Oc1ccccc1C(Nc1nccs1)c1ccc2cccnc2c1O (stereo not given)	CHOP inh 71.2 (no result: L major viab, RAM inhibit, WT yeast gro inh)
CCC(C)C(=O)Nc1cc(C(=O)OC)cc(C(=O)OC)c1 (stereo not given)	none
O=C(O)/C=C/C(=O)NC1CCCCCCCCCCC1	none (no result: L major viab, RAM inhibit, WT yeast gro inh)
COc1cccc(NC(=O)Cc2ccccc2)c1	none
CCOc1ccc2nc(N(CCN(CC)CC)C(=O)c3cccc([N+](=O)[O-])c3)sc2c1	none
CCn1c2c(c(=N)c3c1CCC3)CCCC2	none (no result: L major viab, RAM inhibit, WT yeast gro inh)
CCc1ccc(NC(=S)N(Cc2cccnc2)Cc2ccco2)cc1	L major viab 99.7
COC(=O)c1ccccc1NC(=O)COC(=O)C1CCCCC1	none (no result: L major viab, RAM inhibit, WT yeast gro inh)
O=c1cc(-c2c(F)c(F)c(F)c(F)c2F)oc2ccccc12	none
CCNc1nc(NCC)nc(N/N=C/c2ccc([N+](=O)[O-])o2)n1	L major viab 97.7
O=C(NCc1ccco1)c1ccc(COc2cc(Cl)ccc2Cl)cc1	none
C=C(C)Cn1c(-c2ccc(OC)cc2)nc2ccccc21	L major viab 55
O=C(CN1C(=O)c2ccccc2C1=O)Nc1sc2c(c1C(=O)NCC1CCCO1)CCC2 (stereo not given)	none
Cc1ccccc1NC(=S)N(CCN1CCOCC1)Cc1ccccc1F	none
C=CCC(=O)OCC(=O)Nc1ccc(Cl)cn1	none
N/C(=N\NC(=O)c1sccc1OCc1ccc(Cl)cc1Cl)c1ccccn1	L major viab 100, RAM inhibit 8.7
COC(=O)c1c(SCC(=O)Nc2ccc(C)c(C)c2)nc(=O)[nH]c1C	none (no result: L major viab, RAM inhibit, WT yeast gro inh)
CC(C)(C)OC(=O)N[C@@H](Cc1ccccc1)c1nnc(S(=O)(=O)Cc2cccc(F)c2)o1	none
CN(CCOc1ccc(C[C@H](Nc2ccccc2C(=O)c2ccccc2)C(=O)O)cc1)c1ccccn1	none (no result: L major viab, RAM inhibit, WT yeast gro inh)
Cc1ccnc(SCc2cc(=O)c(OC(=O)c3ccc(Cl)c([N+](=O)[O-])c3)co2)n1	L major viab 96
COc1cc(/C=C2\N=C(c3ccccc3)OC2=O)ccc1OCc1c(C)no[n+]1[O-]	none
CC(C)CNC(=O)c1ccccc1NC(=O)/C=C/c1cccc([N+](=O)[O-])c1	L major viab 52.6
CCn1c(CNC(=O)c2ccco2)nnc1SCC(=O)Nc1cc(C(F)(F)F)ccc1Cl	WT yeast gro inh 70
CCCS(=O)(=O)N1CCN=C1SCc1cccnc1	none
COc1cc(/C=N/NC(=O)COc2ccc(Cl)cc2)ccc1OS(=O)(=O)c1ccc(C)cc1	L major viab 99
COc1ccc(CCN2C(=NC(=O)C(C)C)SC3CS(=O)(=O)CC32)cc1 (stereo not given)	none (no result: L major viab, RAM inhibit, WT yeast gro inh)
CC(C)Cn1c(C(C)C)nc([N+](=O)[O-])c1Sc1ccc(Cl)cn1	none
CCc1nc(SCC(=O)c2cccc([N+](=O)[O-])c2)n[nH]1	L major viab 61
Cc1ncc(CN2CCC(CO)(Cc3ccccc3)CC2)s1	L major viab 89
CCOCCCNC(=O)NC12CC3CC(CC(C3)C1)C2	WT yeast gro inh 58
COc1cc2c(cc1NC(=O)C(C)OC(=O)c1ccc(S(=O)(=O)Nc3ccccc3Cl)cc1)oc1ccccc12 (stereo not given)	RAM inhibit 11
Cc1ccc(C(=O)Nc2ccc3c(c2)CCC3)cc1	none
COc1cc2c(cc1OC)-c1c(OC)c(OC)cc3ccnc(c13)C2=O	L major viab 63.3
CCSc1cc(N2CCOCC2)nc(-c2ccc(Cl)cc2)n1	RAM inhibit 11
Oc1cccc(Nc2nc(O)c(/C=C3\C=Nc4ccccc43)s2)c1	none (no result: L major viab, RAM inhibit, WT yeast gro inh)
O=C(NC1=C(Nc2ccc(F)cc2)C(=O)c2ccccc2C1=O)c1ccc(Cl)cc1	L major viab 96, WT yeast gro inh 67
